High-throughput results deposited in PubChem by several laboratories.
The list is not random: actives were taken first. Their share in the collection is about 3%.
HTR1E antagonist – 5-HT1E receptor antagonists, primary screen, cell-based, HTS. 5-hydroxytryptamine receptor 1E (Homo sapiens), P28566. CHO 5-HT1E Ga15 NFAT-bla reporter, FRET, antagonist. inhibition, % at 6 µM. hit rate 0.99% among 65,000;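 active means inhibition above a set limit, the mean inhibition across every tested compound plus 3 SD, cut at about 29% in these data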;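 further: signal is the 460 over 535 nm emission ratio of beta-lactamase substrate; 0% = agonist plus DMSO wells and 100% = wells without agonist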
5-HT1A blocker – human 5-HT1a receptor antagonists, primary screen, cell-based, CHO, Ga15 NFAT-bla reporter; 5-hydroxytryptamine receptor 1A (Homo sapiens), P08908; CHO 5-HT1a Ga15 NFAT-bla reporter, antagonist mode; inhibition, % at 10 µM; hit rate 0.68% among 62,000; AID 612, 2007;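 active means inhibition above the mean of all tested compounds plus 3 SD, cut at about 43% in these data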;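 further: receptor stimulated by 5-CT agonist at 100 nM near EC80; beta-lactamase reporter measured by ratiometric fluorescence of a cleavable substrate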
Target sequence (P08908 whole entry, looked up): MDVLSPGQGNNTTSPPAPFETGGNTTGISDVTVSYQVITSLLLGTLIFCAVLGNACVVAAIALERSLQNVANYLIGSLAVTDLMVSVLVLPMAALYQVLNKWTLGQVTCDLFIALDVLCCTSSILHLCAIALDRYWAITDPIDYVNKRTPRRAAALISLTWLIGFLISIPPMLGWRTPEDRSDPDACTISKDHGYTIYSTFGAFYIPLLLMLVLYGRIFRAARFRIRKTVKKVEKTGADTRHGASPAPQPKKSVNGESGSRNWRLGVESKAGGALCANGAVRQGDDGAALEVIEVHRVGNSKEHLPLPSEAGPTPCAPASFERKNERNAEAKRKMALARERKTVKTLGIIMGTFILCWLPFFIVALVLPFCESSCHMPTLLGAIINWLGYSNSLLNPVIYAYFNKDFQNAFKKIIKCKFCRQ
5HT1a ag – human 5-HT1a receptor agonists, primary screen, cell-based, CHO, Ga15 NFAT-bla reporter. activation, % at 10 µM. CHO 5-HT1a Ga15 NFAT-bla reporter, FRET ratio; 0% basal, 100% maximal reference agonist. hit rate 0.56% among 65,000. 5-hydroxytryptamine receptor 1A (Homo sapiens), P08908;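 active means activation above the screen-wide mean activation plus 3 SD, cut at about 19% in these data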;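 further: 0% = DMSO wells and 100% = 5-CT at EC100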
Her2 expr inh – inhibitors of Her2 protein expression, primary screen, SKBR-3 cells, AlphaScreen, 66K library; SKBR-3 HER2 protein level, 18-24 h; stronger effect = lower value; HER2 level % of control, % at 10 µM; Receptor tyrosine-protein kinase erbB-2 (Homo sapiens), P04626; AID 645, 2007; hit rate 0.69% among 65,000;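 active means HER2 level under 5% of the carrier-only control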;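 further: 100% = DMSO carrier and 0% = 500 nM PU-H71 HSP90 inhibitor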
5HT1E ag – 5-HT1E receptor agonists, primary screen, cell-based, HTS | CHO 5-HT1E Ga15 NFAT-bla reporter, FRET; 0% DMSO wells, 100% control agonist wells | 5-hydroxytryptamine receptor 1E (Homo sapiens), P28566 | activation, % at 6 µM | hit rate 0.69% among 65,000;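 active means activation above a set limit, the screen-wide mean activation plus 3 SD, cut at about 8.5% in these data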;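 further: 100% = positive control agonist at 1 µM giving full maximal response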
Active calls of the source: *; · = no result shown.

SMILES	HTR1E antagonist	5-HT1A blocker	5HT1a ag	Her2 expr inh	5HT1E ag
CC1=C(C(=O)Nc2ccccc2)C(c2ccc(C)o2)n2c(s/c(=C\c3ccco3)c2=O)=N1 (configuration not stated)	42*	28	0	66	0
Cc1cccc(N2CCN(C(=O)c3ccc(CS(=O)(=O)c4ccccc4C)o3)CC2C)c1 (configuration not stated)	40*	46*	1	36	0
Cc1ccc2nc3c(cc(C(N)=S)c(=N)n3CCCOC(C)C)c(=O)n2c1	0	-13	-1	111	2
CC(C)(C)N1C(=O)Cc2c1nc(N)c1c(N)nc(N3CCCCC3CO)c(C#N)c21 (configuration not stated)	34*	53*	-1	77	0
Cn1nnnc1Sc1nc(-c2cccnc2)nc2ccccc12	2	14	-4	-13*	0
CCOC(=O)N1CC=C2C(C#N)=C(N)C(C#N)(C#N)[C@H](c3ccc(OCC)c(OCC)c3)[C@H]2C1	-7	-9	2	125	1
Cc1ccc(-c2noc(C3CCCN(C(=O)c4c(F)cccc4F)C3)n2)cc1 (configuration not stated)	4	-7	0	0.1*	0
CC(=O)c1cc2c(cc1NC(=O)c1cc(C)nn1-c1ccccc1)OCO2	9	17	24*	64	1
CCn1c(SCC(=O)NCC2CCCO2)nc2c(c1=O)SC(C)C2 (configuration not stated)	-8	-10	19*	104	1
Cc1ccc2c(c1)c1c(n2CC(O)Cn2c(C)nc3ccccc32)C(=O)CCC1 (configuration not stated)	-9	29	73*	77	0
CCCc1cc(=O)oc2cc(OCC(=O)OC)cc(OCC(=O)OC)c12	-2	6	-1	111	-1
COc1cccc(C2=CC(c3ccccc3)n3nnnc3N2)c1 (configuration not stated)	12	·	-2	133	-1
CCCSc1nc(N)c(C#N)c(-c2ccc(C)cc2)c1C#N	1	-23	1	102	0
O=c1c2ccccc2nc(SCc2cn3ccsc3n2)n1-c1ccccc1F	43*	12	10	69	0
CNC(=O)c1ccc(-c2sc3nc(N4CCOCC4)c4c(c3c2N)CCCC4)o1	32*	6	4	89	2
Cc1ccc(C2CC(=O)NC(SCc3ccccc3)=C2C#N)o1 (configuration not stated)	2	2	35*	112	0
N=c1sc2ccccc2n1-c1ccccc1	25	-7	3	81	25*
O=C(NCCCN1CCN(c2ccc(F)cc2)CC1)c1cccc(N2CCCC2=O)c1	13	71*	-2	101	0
COc1ccc2c(=O)c3c(=O)n(Cc4ccco4)c(C(C)C)nc3oc2c1	-2	-13	-3	83	2
Cc1[nH]nc2nc3c(c(OC(=O)c4ccccc4)c12)c(=O)n(C)c(=O)n3C	7	-11	-3	·	0
C=CCc1ccccc1OCC(O)CN(C(C)C)C(C)C (configuration not stated)	-1	13	-2	137	19*
CCSC1(SCC)N=C(N)C2(C#N)C(c3ccc(OC)c(OC)c3OC)C12C#N (configuration not stated)	-6	27	-2	3.5*	0
O=C(NCc1ccco1)C(c1cccs1)N(C(=O)Cc1cccs1)c1ccccc1 (configuration not stated)	15	52*	-2	79	-2
CCn1c2ccccc2c2cc(CN3CCN(C(=O)c4ccco4)CC3)ccc21	-6	-12	-2	72	1
Cc1cc(C)c(S(=O)(=O)N2CCCCC2)c(C)c1-n1ncnn1	0	1	4	106	1
SMILES	HTR1E antagonist	5-HT1A blocker	5HT1a ag	Her2 expr inh	5HT1E ag
Cn1c(C(=O)NCCCN2CCCC2=O)cc2c(=O)n3ccccc3nc21	30*	3	0	70	0
CCn1c(SCC(=O)NC2CCCCC2)nc2c(c1=O)SC(C)C2 (configuration not stated)	-3	8	-1	87	-1
CCCCCCc1cc2cc(C(=O)NC)c(=N)oc2cc1O	2	·	33*	88	2
COc1ccc2c(c1OC)C(=O)OC2Nc1ccccc1S(=O)(=O)C(F)F (configuration not stated)	-11	-10	-2	-21*	-1
N#CCSc1nc2scc(-c3cccs3)c2c(=O)n1CCc1ccccc1	-4	-33	0	56	1
CCn1c(-c2ccsc2)nc2c1c(=O)[nH]c(=O)n2Cc1ccccc1	11	-12	-1	75	0
Cc1nc(NCCCn2ccnc2)c2oc3ccccc3c2n1	32*	22	0	90	-1
CNC(=O)c1cc2cc(Cl)cc(OC)c2oc1=O	-7	6	0	118	1
Cc1cc(=O)oc2cc3c(cc12)OCCN3	-15	-36	25*	93	12*
O=C(CSc1nc2ccccc2s1)Nc1ncccn1	-7	0	-2	85	1
CC(C)/C=C1\CCCCC1N(C)C(=O)NC(C)C (configuration not stated)	-7	17	-7	118	0
COc1ccccc1NC(=O)CSc1nnc(-c2ccncc2)n1CC1CCCO1 (configuration not stated)	-5	-15	37*	102	-1
Cc1ccc2[nH]c(=O)c(N3CCOCC3)c(-c3ccccc3)c2c1	11	52*	4	98	0
N#CC(c1nc2ccccc2nc1N1CCCC1)S(=O)(=O)c1cccs1 (configuration not stated)	3	-3	-3	76	0
COc1ccccc1-n1nnnc1SCc1cc2c(cc1Br)OCO2	29*	27	-2	69	0
CC(C)NCC(O)COc1cccc2[nH]ccc12 (configuration not stated)	-7	·	1	98	8.7*
O=C(OC(C(=O)NCC1CCCO1)c1ccc(F)cc1)c1ccco1 (configuration not stated)	-4	-2	1	81	0
c1ccc(Cc2nn3c(COc4ccccc4)nnc3s2)cc1	7	18	-2	-21*	-1
COc1ccccc1N1CCN(CCCNC(=O)Nc2ccccc2C)CC1	9	82*	0	101	3
Cc1ccc2c(c1)c1c3n2CCN(C(=O)CN2CCN(C)CC2)C3CCC1 (configuration not stated)	-7	-8	-1	75	0
Cc1c(NC(=O)CCc2ccc(S(=O)(=O)N3CCOCC3)cc2)c(=O)n(-c2ccccc2)n1C	0	15	-3	74	0
CCOC(=O)COc1ccc(S(=O)(=O)N2CCc3ccccc3C2)cc1	8	13	-6	94	-1
